High-throughput results deposited in PubChem BioAssay by National Center for Advancing Translational Sciences (NCATS).
An excerpt weighted towards active compounds, which were near 3.3% of everything screened.
SARS PLpro yeast: blocks SARS-CoV papain-like protease in a yeast assay. Potency, µM (titrated, usually from 32.9 µM), for inactives: top-dose activity, positive = growth rescue, hits mostly activators. 330,000 tested, 0.19% active. S. cerevisiae expressing SARS-CoV PLpro, growth rescue; calls by dose curve; note: 0% is about no effect; nearly all actives have a fitted effect of over 55% in size
Sm TGR block: S. mansoni TGR enzyme inhibition | Q962Y6 | purified TGR, DTNB reduction, TNB absorbance 405 nm | Potency, µM (titrated, usually from 114 µM), inactives show top-dose activity change, negative = inhibition, usual class: inhibitors | 360,000 tested, 3% active; note: % is set by controls: 0 for no effect and ±100 for the full control effect; nearly all actives have a fitted effect of over 60% in size
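First, TGR (20 nM dispensed) and NADPH were mixed with compound. Second, a 15 min room-temperature incubation followed. Third, further NADPH and then DTNB were added to start the reaction. Finally, TNB absorbance was monitored kinetically.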
NS1 function inh: influenza NS1 inhibition; Potency, µM (top dose mostly 46.1 µM), without a hit: at the top dose activity, positive = more growth; 270,000 tested, 0.4% active; calls by dose curve; note: actives are rising curves; nearly all actives have a fitted effect of over 50% in size
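Growth recovery, yeast-based: influenza A NS1 expressed in S. cerevisiae causes slow growth, and suppressors are detected by OD600. The parent strain without NS1 is used as positive control.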
TbPYK inhibitor: inhibitors of Trypanosoma brucei pyruvate kinase. 410,000 tested, 0.12% active. TbPYK enzyme, Kinase-Glo Plus ATP luminescence, 45 min. Q57TT1. Potency, µM (top dose mostly 76.8 µM), for inactives: top-dose activity, negative = inhibition, hits mostly inhibitors; note: % is set by controls: 0 for no effect and ±100 for the full control effect; nearly all actives have a fitted effect of over 50% in size
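TbPYK + substrate in 50 mM TEA pH 7.2, 100 mM KCl, 10 mM MgCl2, 0.05% BSA, 0.01% Tween-20; cpd pinned; ADP 130 uM final; 45 min RT; Kinase-Glo Plus 10 min; luminescence endpoint.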
LmPK inh: inhibitors of Leishmania mexicana pyruvate kinase; Q27686; purified LmPK, Kinase-Glo ATP luminescence, 1 h; Potency, µM (series often up to 57.5 µM), for inactives: at the highest dose activity change, negative = inhibition, hits mostly inhibitors; 290,000 tested, 0.37% active; AID 1721; note: % is set by controls: 0 for no effect and ±100 for the full control effect
Target sequence (Q27686 whole entry, looked up): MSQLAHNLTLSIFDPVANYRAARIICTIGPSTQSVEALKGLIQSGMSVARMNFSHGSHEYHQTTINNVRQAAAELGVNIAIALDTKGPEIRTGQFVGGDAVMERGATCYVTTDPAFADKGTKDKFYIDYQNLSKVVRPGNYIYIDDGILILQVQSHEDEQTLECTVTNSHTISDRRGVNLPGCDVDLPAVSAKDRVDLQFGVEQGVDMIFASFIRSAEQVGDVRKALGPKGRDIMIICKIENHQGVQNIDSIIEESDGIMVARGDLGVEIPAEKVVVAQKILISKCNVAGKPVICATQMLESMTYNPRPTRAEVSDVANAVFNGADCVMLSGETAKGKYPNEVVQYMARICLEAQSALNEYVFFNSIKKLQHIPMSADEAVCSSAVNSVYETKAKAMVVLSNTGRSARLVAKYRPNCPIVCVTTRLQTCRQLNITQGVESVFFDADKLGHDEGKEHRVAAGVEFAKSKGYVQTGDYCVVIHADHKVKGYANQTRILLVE
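0.1 nM LmPK, 0.5 mM PEP, 0.1 mM ADP; 50 mM imidazole pH 7.2, 7 mM MgCl2, 50 mM KCl; 1 h RT. Kinase-Glo luminescence readout, normalized to no-enzyme (full inhibition) and uninhibited wells.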
RE007 growth inh: less growth of the S. pombe RE007 Vpr strain. S. pombe RE007 Vpr strain, BacTiter-Glo ATP luminescence, 24 h. Potency, µM (top dose mostly 92.2 µM), for inactives: at the highest dose activity change, negative = less growth, usual class: inhibitors. 360,000 tested, 0.21% active. AID 651644; active = well fitted falling curve with a large enough effect; inconclusive = small, poorly fitted or top-dose-only effect; inactive = no such curve, though single readings can be large or run the other way; note: % is set by controls: 0 for no effect and ±100 for the full control effect; nearly all actives have a fitted effect of over 50% in size
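Fission yeast strain RE007, carrying one chromosomally integrated HIV-1 vpr copy, was seeded at OD 0.01 in PMG+AL medium with 23 nL pinned compound. After 24 h at 30 °C and 99% humidity, viability was read by BacTiter-Glo luminescence.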
Starred values were filed as active, the others as inactive; ? = inconclusive; / = no result shown; [ ] = another dose, or the depositor's remark. Unless noted, calls come from the whole dose curve; as a rule, active = well fitted curve in the direction sought with a large enough effect; inconclusive = small, poorly fitted or top-dose-only effect, or another doubt; inactive = no such curve, though single readings can be large; an effect the other way counts as inactive or inconclusive. Potency is the fitted concentration of half-maximal effect.

SMILES | SARS PLpro yeast | Sm TGR block | NS1 function inh | TbPYK inhibitor | LmPK inh | RE007 growth inh
Cc1ccc(S(=O)(=O)/N=C(/Nc2cccc(C(=O)O)c2)c2ccccc2)cc1 | -2.0% | -0.4% | -2.1% | -8.1% | 0.7% | 7.8%
COc1cccc(C2C(C(=O)c3ccc(C)o3)=C(O)C(=O)N2c2cc(C)on2)c1 (configuration not stated) | -1.9% | ? | -4.3% | 7.3% | 10.1% | 0.2%
COC(=O)c1cc(-c2ccc(C)o2)nc2ccccc12 | -42.9% | ? | -43.3% | 22.4µM* | -13.0% | 11.2µM*
C/C(=N\Nc1nc(C)c(C)s1)c1ccc([N+](=O)[O-])cc1 | 4.4% | 22.4µM* | / | -2.5% | -4.1% | -19.7%
Cc1ccccc1-c1cc(C(=O)NCc2ccco2)n(CC2CC(c3cccnc3)=NO2)n1 (configuration not stated) | -4.5% | 17.8µM* | / | 4.3% | / | -4.5%
CN(C)C(CNC(=O)c1ccc(Br)cc1)c1ccco1 (configuration not stated) | 0.2% | -4.7% | 7.8% | 9.7% | 3.6% | 0.5%
CC(C)CC1NC(=O)N(CC(=O)Nc2ccccc2-c2ccccc2)C1=O (configuration not stated) | 3.5% | 2.24µM* | / | -0.4% | 4.1% | 4.1%
N=C(N)S[C@H]1c2ccccc2-c2cc([N+](=O)[O-])ccc21 | / | / | 17.7% | / | / | /
Cc1cccc(-c2nc(CS(=O)CC(=O)N3CC(C)CC(C)C3)c(C)o2)c1 (configuration not stated) | 1.4% | 35.5µM* | -6.7% | -1.7% | -5.2% | 1.4%
O=C(Nc1ccc(Cl)cc1)NC1CCCC1Cc1ccco1 (configuration not stated) | -27.9% | 44.7µM* | -83.9% | -2.2% | 5.5% | 7.3%
CCOc1ccc(CCNC(=O)c2cc3sc(CC)cc3n2C)cc1OCC | / | 8.7% | / | 1.7% | / | /
Cc1cc2c(cc1C)C(=O)C(Br)=C(N)C2=O | / | / | / | -4.9% | / | ?
CC(C)Cc1nc2sc3c(SCC(N)=O)ncnc3c2c2c1CCC2 | -1.1% | -1.1% | -2.8% | -2.5% | -0.8% | 24.9%
Cc1ccc2c(c1)COc1c3ccc(C(=O)N4CCCCC4)cc3nn1-2 | -7.9% | -7.9% | -9.8% | -12.0% | -25.4% | -21.5%
COc1ccccc1CNC(=O)CS(=O)Cc1nc(-c2ccccc2C)oc1C (configuration not stated) | -1.0% | ? | 4.8% | -2.3% | 14.2% | -9.4%
O=C(O)C/C=C(\NC(=O)OCc1ccccc1)C(=O)OCc1ccccc1 | -8.2% | 15.8µM* | / | -4.7% | -0.4%[11.5 µM] | -9.7%
COc1ccc(/C=C/C(=O)NCCc2ccc(S(N)(=O)=O)cc2)cc1 | 10.7% | 0.3% | 24.9% | -9.9% | -2.2% | 7.8%
Cc1cccc(C(=O)N=c2c(C#N)cc3c(=O)n4cccc(C)c4nc3n2Cc2ccco2)c1 | 15.6% | 44.7µM* | 16.1% | -3.1% | 7.4% | 8.1%
COc1ccc(NC(=S)Nc2ccc3snnc3c2)cc1 | -1.2% | 15.8µM* | 5.8% | -11.7% | 5.7% | 4.0%
O=C(/C=C/c1ccccc1)Nc1ccc2c(c1)OCCO2 | -3.6% | 4.0%[57.1 µM] | -44.0% | -0.4% | -25.5% | 35.1%
CCN1C(=O)/C(=C/c2ccc3c(c2)CCN3CCCCl)C(=O)NC1=S | -10.9% | 8.91µM* | -17.8% | ? | -22.3% | ?
COc1ccc(-n2c(COc3ccc(C)cc3)n[nH]c2=S)cc1 | 15.5% | 0.0% | 6.5% | ? | -12.0% | 4.0%
Cc1occc1C(=O)N/N=C/c1ccccc1[N+](=O)[O-] | -0.7% | -10.8% | -10.0% | -11.1% | 14.1µM* | 24.1%
COc1ccccc1N1CCN(S(=O)(=O)CCNC(=O)COc2ccc(C(C)C)cc2)CC1 | / | 2.4% | / | 1.4% | / | /
COc1ccc(-c2nc3scc(CCNS(=O)(=O)c4cccs4)n3n2)cc1 | / | 4.6% | / | 0.2% | / | /
